The record followed here is ChEMBL document CHEMBL3988442, “University of Dundee, Small-Polar-MMV Screening Library” (2021).

The structures appear in SMILES notation.

The first experiment has as its target AMP-activated protein kinase, AMPK (Homo sapiens) (UniProt P54646+O43741+P54619+Q9UGJ0+Q9Y478+Q13131+Q9UGI9). The experiment can be described thus: AMP-dependent Kinase enzyme assay. An in vitro enzyme assay that detects ADP turnover that is directly proportional to AMPK activity. This uses naive AMPK that is activated during the assay with MK-8722. The arrangement: scale not given: direction of the effect not stated beside the values. As to conditions: 30 µM. The experiment is classed as functional.
On to `c1ccc(OCCN2CCCC(c3noc(C4CC4)n3)C2)cc1` (stereo not given), for which the Percent Effect turned out to be 3.25%.

For `Cn1ccc(C(=O)N2CCN(CCc3ccccc3)CC2)cc1=O`, the Percent Effect was found to be 1.25%.

On to `CN(Cc1cccs1)C(=O)CN1CCCC1Cn1cncn1` (stereo not given), for which the Percent Effect was -63.7%.

`CNC(=O)C1(CCCc2ccncc2)CCCN1` (stereo not given): the Percent Effect stood at 14.6%.

Turning to `c1cn(Cc2nnc(C3CCN(C4CCOCC4)CC3)n2C2CC2)cn1`, the Percent Effect was -3.77%.

Regarding `COC(=O)CCc1c(C)nc2cc(O)nn2c1C`, the Percent Effect was -48.9%.

Turning to `CCN(CC1CCCO1)C(=O)Nc1cc(OC)c(OC)cc1C` (stereo not given), the Percent Effect was -14.4%.

For the compound `Cc1noc(C(C)C)c1C(=O)NCC(c1ccsc1)N(C)C` (stereo not given), the Percent Effect stood at 2.11%.

As to `O=C(Cc1ccccn1)N1C[C@@H]2CC[C@H](C1)N(Cc1ccccc1)C2=O`, the Percent Effect was 0.96%.

Consider `COCCn1cc(C(=O)N2CCCC2c2cc(C)no2)ccc1=O` (stereo not given), for which the Percent Effect amounted to 1.75%.

On to `CC(C)c1noc(CCCC(=O)N2CCC(Cc3cccnc3)CC2)n1`, for which the Percent Effect came out at 1.06%.

On to `Cc1nn(-c2ccccc2)c2c1C(c1ccc(C(=O)O)cc1)CC(=O)N2` (stereo not given), for which the Percent Effect was -3.15%.

On to `CC(OCC1CC1)C(=O)N1CCCN(c2ncccc2C#N)CC1` (stereo not given), for which the Percent Effect was -5.36%.

For `CCN(Cc1ccc2c(c1)OCCO2)S(=O)(=O)N(C)C(C)C`, the Percent Effect was determined as 3.89%.

Consider `CC(C)N(C)C(=O)C1=NOC2(CCN(C(=O)c3ccncc3)C2)C1` (stereo not given), for which the Percent Effect was -0.462%.

Regarding `CN1CCCC1c1cccc(Cc2ccccc2F)n1` (stereo not given), the Percent Effect was 13.4%.

Take `Cc1cc(CNc2ccc(C(=O)N3CCCC(C)C3)cc2C)no1` (stereo not given): the Percent Effect came to 0.477%.

On to `Cn1nc(C#N)c2c1CN(C(=O)c1cccnc1)CCC2`, for which the Percent Effect was -0.491%.

With `CCOCCCNC(=O)c1nn(CC)cc1Cl`, the Percent Effect is -2.38%.

For another experiment, the target named is Sialic acid-binding Ig-like lectin 9 (Homo sapiens) (UniProt Q9Y336). The experiment can be described thus: Hs-Siglec9 ALPHAscreen SOP 20170721. The arrangement: scale not given: direction of the effect not stated beside the values. As to conditions: 10 µM.
Sialic acid-binding Ig-like lectin 9 (Homo sapiens), sequence (Q9Y336 whole entry): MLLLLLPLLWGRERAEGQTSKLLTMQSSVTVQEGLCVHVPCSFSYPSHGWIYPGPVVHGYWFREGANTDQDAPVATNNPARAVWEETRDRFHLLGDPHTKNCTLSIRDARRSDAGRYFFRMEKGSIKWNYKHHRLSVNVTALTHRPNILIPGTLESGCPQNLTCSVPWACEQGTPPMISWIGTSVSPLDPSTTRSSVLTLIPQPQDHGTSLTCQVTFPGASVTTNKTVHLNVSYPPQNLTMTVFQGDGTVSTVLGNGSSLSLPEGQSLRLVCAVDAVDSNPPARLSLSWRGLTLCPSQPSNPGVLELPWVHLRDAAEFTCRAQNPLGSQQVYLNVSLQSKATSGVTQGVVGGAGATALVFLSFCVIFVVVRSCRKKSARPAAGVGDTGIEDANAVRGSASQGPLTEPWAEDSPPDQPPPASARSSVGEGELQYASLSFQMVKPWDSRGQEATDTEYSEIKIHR
`CC(=O)N1CCCN(Cc2csc(-c3ncccn3)n2)CC1`: the Percent Effect is -1%.

For `O=C(NCCc1ccn(-c2ccccc2)n1)N1CCC1`, the Percent Effect was -16.6%.

For the compound `O=C(NC1CC1)[C@H]1C[C@@H]2CCN(CCc3ccccc3)C[C@H]2O1`, the Percent Effect was -8.83%.

Consider `CC1c2ncc(CN3CCN(C)CC3)n2CCN1CC1CC1` (stereo not given), for which the Percent Effect is 5.11%.

For the compound `O=S(=O)(c1cccs1)N1CC[C@H](O)[C@@H]1Cc1ccncc1`, the Percent Effect was -0.784%.

For the compound `COCc1nc2cc(NCc3ccncc3)ccc2o1`, the Percent Effect is -0.763%.

As for `CCn1cc(CN(C)C(=O)c2cccc(CCC(C)(C)O)c2)cn1`, the Percent Effect was -0.5%.

As for `COCCCNC(=O)CCn1nc(C)c2ccccc21`, the Percent Effect was determined as 3.25%.

In the case of `CCc1nc(CN2CCCC(NCc3ccc(C(N)=O)cc3)C2)no1` (stereo not given), the Percent Effect is 9.52%.

Regarding `CCS(=O)(=O)N1CCO[C@H]2[C@H](OCCCn3cccn3)CC[C@@H]21`, the Percent Effect is -3.13%.

As to `Cc1nccn1C1CCCN(C(=O)c2ccc3c(c2)COC3)C1` (stereo not given), the Percent Effect was found to be 7.4%.

Take `Cc1cc(C)n(-c2ccc(CNCc3ccc(OC(C)C)cc3)cn2)n1`: the Percent Effect is -0.618%.

In the case of `CCc1nc(C2CCCN2Cc2nc3ccccc3o2)no1` (stereo not given), the Percent Effect amounted to 9.09%.

As for `CC(C)N1CCC(Cc2cc(-c3ccccc3C(=O)O)ncn2)CC1`, the Percent Effect is -7.29%.

`CC(=O)c1cccc(OCCCC(=O)NCC2CCCN2C)c1` (stereo not given): the Percent Effect came to 14.8%.

Regarding `CN1C(=O)C[C@@H]2[C@@H]1CCN2C(=O)c1ccc[nH]1`, the Percent Effect was 3.04%.

On to `Cc1cc(C)n(-c2cncc(N3CCN(C(=O)C(C)(C)C)CC3)n2)n1`, for which the Percent Effect is -2.19%.

On to `C1CCCN(c2nc(C3CC3)ns2)CC1`, for which the Percent Effect was found to be 6.34%.

As for `Cn1cnnc1S(=O)(=O)C1CCN(S(=O)(=O)C2CC2)CC1`, the Percent Effect was determined as 1.56%.

With `O=C(O)c1ccc(S(=O)(=O)Nc2ccc(Cl)c(F)c2)c(F)c1`, the Percent Effect amounted to 15.3%.

With `c1ccc(OCCN2CCCC(c3noc(C4CC4)n3)C2)cc1` (stereo not given), the Percent Effect is -3.02%.

Regarding `Cn1ccc(C(=O)N2CCN(CCc3ccccc3)CC2)cc1=O`, the Percent Effect was -2.05%.

`CN(Cc1cccs1)C(=O)CN1CCCC1Cn1cncn1` (stereo not given): the Percent Effect is 2.24%.

In the case of `CNC(=O)C1(CCCc2ccncc2)CCCN1` (stereo not given), the Percent Effect is 0.634%.

With `c1cn(Cc2nnc(C3CCN(C4CCOCC4)CC3)n2C2CC2)cn1`, the Percent Effect was -0.983%.

As to `COC(=O)CCc1c(C)nc2cc(O)nn2c1C`, the Percent Effect came out at 6.03%.

Regarding `CCN(CC1CCCO1)C(=O)Nc1cc(OC)c(OC)cc1C` (stereo not given), the Percent Effect amounted to 12.7%.

In the case of `Cc1noc(C(C)C)c1C(=O)NCC(c1ccsc1)N(C)C` (stereo not given), the Percent Effect is -4.7%.

As for `O=C(Cc1ccccn1)N1C[C@@H]2CC[C@H](C1)N(Cc1ccccc1)C2=O`, the Percent Effect was determined as 6.03%.

For the compound `COCCn1cc(C(=O)N2CCCC2c2cc(C)no2)ccc1=O` (stereo not given), the Percent Effect was found to be 2.51%.

As to `CC(C)c1noc(CCCC(=O)N2CCC(Cc3cccnc3)CC2)n1`, the Percent Effect turned out to be 8.41%.

Take `Cc1nn(-c2ccccc2)c2c1C(c1ccc(C(=O)O)cc1)CC(=O)N2` (stereo not given): the Percent Effect amounted to 13.8%.

Regarding `CC(OCC1CC1)C(=O)N1CCCN(c2ncccc2C#N)CC1` (stereo not given), the Percent Effect was -8.93%.

`CCN(Cc1ccc2c(c1)OCCO2)S(=O)(=O)N(C)C(C)C`: the Percent Effect was 16%.

In the case of `CC(C)N(C)C(=O)C1=NOC2(CCN(C(=O)c3ccncc3)C2)C1` (stereo not given), the Percent Effect was -1.1%.

`CN1CCCC1c1cccc(Cc2ccccc2F)n1` (stereo not given): the Percent Effect amounted to 1.77%.
